High-throughput results as filed in PubChem.
MBNL1 CUG block: qHTS Assay for Inhibitors of MBNL1-poly(CUG) RNA binding | TR-FRET MBNL1-His/biotin-(CUG)12 binding, 665/545 ratio | 0.036% of 280,000 active | Potency, µM (series often up to 57.5 µM), hits mostly inhibitors | Muscleblind-like protein 1 (Homo sapiens), Q9NR56; active = well fitted inhibition curve with a large enough effect in the signal ratio, with a control signal flat, not every such curve was filed as active; inconclusive = small, poorly fitted or top-dose-only effect, or effect the other way, or a change in a side signal; inactive = no such curve, though single readings can be large or run the other way; the % refers to the signal ratio
Target sequence (Q9NR56 whole entry, looked up): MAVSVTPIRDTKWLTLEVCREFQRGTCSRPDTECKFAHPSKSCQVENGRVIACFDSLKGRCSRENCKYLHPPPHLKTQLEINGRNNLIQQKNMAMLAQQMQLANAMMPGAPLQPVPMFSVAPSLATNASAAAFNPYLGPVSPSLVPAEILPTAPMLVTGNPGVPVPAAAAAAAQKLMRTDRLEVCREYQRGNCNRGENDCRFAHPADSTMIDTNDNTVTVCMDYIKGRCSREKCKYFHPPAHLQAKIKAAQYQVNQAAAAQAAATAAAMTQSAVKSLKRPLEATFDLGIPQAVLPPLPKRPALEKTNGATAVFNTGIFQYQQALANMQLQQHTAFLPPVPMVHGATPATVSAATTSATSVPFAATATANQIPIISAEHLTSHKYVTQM
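TR-FRET between His-tagged MBNL1 and biotin-(CUG)12 RNA, detected with Tb anti-His antibody (0.055 ng/ul) and streptavidin-XL665 (5 nM), 60 min at room temperature. Compounds titrated 92 nM to 58 uM; 665/545 nm ratio normalized to buffer and complex controls.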
CtBP-E1A inh: qHTS Assay for Inhibitors of the CtBP/E1A Interaction; AlphaScreen GST-E1A/His-CtBP binding, 1536-well; stronger effect = lower value; activity change, % (test concentration not listed); 0.49% of 340,000 active; in the data active = activity change below about -65%; inconclusive = mostly about -30% to -63%
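In 5 uL wells, 23 nL compound meets equimolar GST-E1A and His-CtBP (5X stock 125 nM each) for 2 h, 37 °C. Beads (5X, 50 ug/mL) then 1 h, 37 °C, dark.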
RORg inh: qHTS for inhibitors of ROR gamma transcriptional activity. Nuclear receptor ROR-gamma (Mus musculus), P51450. Drosophila S2 Gal4-RORgamma UAS-luciferase reporter, 20 h. Potency, µM (doses to about 53.6 µM), usual class: inhibitors. 5.4% of 310,000 active; note: nearly all actives have a fitted effect of over 60% in size
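A Gal4/UAS one-hybrid system in insect cells: metallothionein-promoter Gal4–ROR gamma fusion plus Photinus luciferase reporter. Copper sulfate 700 uM final, 20 hr ambient incubation, luminescent detection after 10 min with reagent.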
VP16 counter: VP16 counterscreen qHTS for inhibitors of ROR gamma transcriptional activity. Drosophila S2 Gal4-VP16 UAS-luciferase, luminescence, 20 h. Potency, µM (doses to about 53.6 µM), usual class: inhibitors. 3.5% of 310,000 active;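 note: Gal4-VP16 expression switched on by copper sulfate through the metallothionein promoter; nearly all actives have a fitted effect of over 50% in size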
CBFb-RUNX1 inh: qHTS Assay for Compounds Blocking the Interaction Between CBF-beta and RUNX1 for the Treatment of Acute Myeloid Leukemia. AlphaScreen CBFb-His/RUNX1-biotin binding, biochemical. Potency, µM (doses to about 59.8 µM), most hits filed as inhibitors. AID 1477, 2009. 230,000 tested, under 10 active. Runt-related transcription factor 1 (Homo sapiens) + Core-binding factor subunit beta …
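Room-temperature protein-protein interaction test with 30 nM each of His-tagged CBF-beta and biotinylated RUNX1, 15 min with compound, then 90 min with nickel plus streptavidin beads. Signal read in AlphaScreen mode.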
Six1-Eya2 blk: qHTS Assay for Inhibitors of the Six1/Eya2 Interaction; AlphaScreen GST-Six1/His-Eya2 binding, biochemical; stronger effect = lower value; 0.56% of 360,000 active; Homeobox protein SIX1 (Homo sapiens) + Protein phosphatase EYA2 (Homo sapiens), …; activity change, % (no concentration beside the values); in the data active = activity change below about -65%; inconclusive = mostly about -30% to -63%
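AlphaScreen with GST-Six1 and His-Eya2 (5X mix: 250 nM and 500 nM), glutathione donor and nickel acceptor beads; buffer 50 mM Tris pH 8.0, 300 mM NaCl, 1 mM TCEP; 1 h at 37 C in the dark.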
Hits are given with their value; i = inactive; ? = inconclusive; nt = not tested or not shown; [ ] = another dose, or the depositor's remark. A selection: hits, their analogues and other compounds. The true share with any hit is near 5.5%. Unless noted, calls come from the whole dose curve; as a rule, active = well fitted curve in the direction sought with a large enough effect; inconclusive = small, poorly fitted or top-dose-only effect, or another doubt; inactive = no such curve, though single readings can be large; an effect the other way counts as inactive or inconclusive.

SMILES | MBNL1 CUG block | CtBP-E1A inh | RORg inh | VP16 counter | CBFb-RUNX1 inh | Six1-Eya2 blk
O=C(Nc1nnc(-c2cccs2)o1)c1cccc(F)c1 | nt | i | nt | nt | nt | i
Cc1ccccc1NC(=S)N1CCCN(Cc2ccc(F)cc2)C1 | i | nt | i | i[10 µM] | i | i
CN(C1CCCCC1)S(=O)(=O)c1ccc(NC(=S)NC(=O)c2cccs2)cc1 | i | i | 5.62µM | ? | i | i
Cc1c(C(C)C)c(=O)n(-c2ccc(S(=O)(=O)N3CCOCC3)cc2)n1C | i | nt | i | i | i | i
O=C1N/C(=N\N=C\c2ccco2)SC1Cc1ccccc1[N+](=O)[O-] (centres undefined) | i | nt | 3.16µM | 5.01µM | i | i
COC(=O)N[C@@H](/C=C/c1ccccc1)/C(C(=O)OC)=C(\C)NCc1ccccc1 | nt | nt | i | i | i | nt
COCc1nc2ccccc2n1CCc1ccccc1 | i | nt | 11µM | ? | nt | i
COCCCn1c(-c2ccc(Cl)cc2)n[nH]c1=S | i | i | 18µM | 13µM | i | i
O=C(c1cccc(F)c1)N1CCC2(CCCN(c3ccncc3)C2)CC1 | nt | nt | i | i | nt | nt
O=c1[nH]c(NNC(=S)NC2CCCCC2)nc2c1C1(CCCC1)Cc1ccccc1-2 | i | i | 2.8µM | 25µM | i | i
Oc1c(C=C2N=c3ccccc3=N2)sc(=S)n1-c1ccccc1 | i | i | i | i | i | i
COc1ccc(NC(=S)Nc2cccc([N+](=O)[O-])c2)cc1 | ? | i | 13µM | i | i | i
Cc1ccc(N=Nc2cc(C)ccc2O)c(C)c1 | i | ? | i | i | nt | ?
CC1CC(C)CN(CCCNC(=O)CCC(=O)N2CCOc3ccccc32)C1 (centres undefined) | i | i | i | i | nt | i
C=CCN=c1scc(-c2ccc3c(c2)NC(=O)CO3)n1/N=C(\C)c1ccccn1 | i | i | 11µM | ? | ? | i
CCOC(=O)N1CCN(c2nc(C(F)(F)F)nc3c(C)cc(C)cc23)CC1 | i | i | ? | 20µM | i | i
O=C(O)c1ccc(NS(=O)(=O)c2ccc(C(=O)Nc3ccccc3)cc2)cc1 | i | i | i | i | nt | i
C=CCc1cccc(/C=N/NC(=O)CCC(=O)Nc2ccc(C)cc2)c1O | i | i | 1.6µM | ? | i | i
CN(Cc1cccc(F)c1)C(=O)c1ccc(S(=O)(=O)N2CCCCCC2)cc1 | nt | i | nt | nt | nt | i
CC1=CC(C)(C)NC(=S)N1c1ccc2ccccc2c1 | i | i | 3.5µM | 6.3µM | i | i
COc1ccc2c(c1)-c1nc(NC(=O)c3cccs3)sc1CC2 | i | i | 8.9µM | ? | i | i
Cc1ccc(CC(=O)Nc2nnc(-c3ccc(F)cc3)o2)c(C)c1 | i | nt | 2.5µM | 3.2µM | nt | i
CCCN1CNC(=S)N(c2cc(C)ccc2C)C1 | i | i | 13µM | 11µM | i | i
CCOc1cccc2cc(-c3cn4cc(C)ccc4n3)c(=O)oc12 | i | i | 0.79µM | ? | i | i
CCCOc1ccc(C(=O)CCC(=O)NNC(=O)c2cccs2)cc1 | nt | i | nt | nt | nt | i
CC(c1ccncn1)N(C)Cc1nc(-c2ccc(C(F)(F)F)cc2)no1 (centres undefined) | i | i | 3.16µM | 7.08µM | i | i
c1ccc(CNc2nc(-c3ccccc3)nc3ccccc23)cc1 | i | i | i | i | nt | i
CCc1nc2sc3c(c2c(=O)n1CCO)CCC3 | i | i | nt | nt | nt | i
CC(C)C(NC(=O)c1ccccc1F)C(=O)NCc1ccc(S(=O)(=O)N2CCOCC2)cc1 (centres undefined) | nt | i | nt | nt | nt | i
